From PubChem BioAssay (Tox21)
Results filed as inconclusive are left out. The source made the active and inactive calls. Unless noted, calls follow the shape of the dose curve; as a rule, active = well fitted curve in the direction sought with a large enough effect in the repeat runs; inconclusive = weak or mixed curves; inactive = no such curve, though single readings can be large; an effect the other way counts as inactive or inconclusive.

Assays:
[1] = qHTS assay to identify aromatase inhibitors - cell viability counter screen (AID 743084);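 also: cells stimulated with testosterone during compound exposure; nearly all actives have a fitted effect of over 55% in size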
[2] = molecular target: Aryl hydrocarbon receptor (Homo sapiens) (UniProt P35869); assay: qHTS assay to identify small molecule that activate the aryl hydrocarbon receptor (AhR) signaling pathway (AID 743085);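 also: HG2L7.5c1 human HepG2 liver cells with stably integrated DRE-driven firefly reporter; series mostly up to about 70 µM; nearly all actives have a fitted effect of over 15% in size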
Aryl hydrocarbon receptor (Homo sapiens), sequence (P35869 whole entry, looked up): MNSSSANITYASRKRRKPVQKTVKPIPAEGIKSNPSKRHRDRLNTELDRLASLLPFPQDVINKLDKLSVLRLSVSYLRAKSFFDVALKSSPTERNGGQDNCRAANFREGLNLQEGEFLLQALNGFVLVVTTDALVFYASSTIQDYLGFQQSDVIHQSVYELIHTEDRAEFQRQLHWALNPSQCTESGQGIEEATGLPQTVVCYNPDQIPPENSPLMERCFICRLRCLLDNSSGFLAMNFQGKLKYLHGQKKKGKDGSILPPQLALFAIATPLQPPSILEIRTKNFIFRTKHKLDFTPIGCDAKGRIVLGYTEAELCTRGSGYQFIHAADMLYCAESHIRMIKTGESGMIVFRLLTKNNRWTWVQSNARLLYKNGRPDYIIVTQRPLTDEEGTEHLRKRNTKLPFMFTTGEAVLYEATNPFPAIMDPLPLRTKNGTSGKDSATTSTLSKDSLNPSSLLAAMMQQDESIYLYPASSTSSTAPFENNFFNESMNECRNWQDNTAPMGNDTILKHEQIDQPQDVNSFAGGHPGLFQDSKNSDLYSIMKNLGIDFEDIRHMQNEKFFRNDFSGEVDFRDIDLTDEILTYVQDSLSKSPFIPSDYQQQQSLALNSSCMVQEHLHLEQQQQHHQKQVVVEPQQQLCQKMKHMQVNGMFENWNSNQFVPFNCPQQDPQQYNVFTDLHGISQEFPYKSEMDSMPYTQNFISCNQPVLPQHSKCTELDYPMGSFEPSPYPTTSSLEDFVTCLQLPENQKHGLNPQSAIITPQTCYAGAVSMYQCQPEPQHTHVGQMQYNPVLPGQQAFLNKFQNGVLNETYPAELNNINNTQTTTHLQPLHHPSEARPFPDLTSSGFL
Method in brief: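 Compounds were tested in HepG2 hepatocellular carcinoma cells harbouring a stably integrated luciferase gene under control of 20 DREs. Increased reporter signal after 24 h treatment at 37C was taken as AhR activation.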

[3] = qHTS assay to identify small molecule that activate the aryl hydrocarbon receptor (AhR) signaling pathway - cell viability counter screen (AID 743086);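 also: HepG2 liver cells carrying the AhR DRE luciferase reporter; series mostly up to about 70 µM; nearly all actives have a fitted effect of over 45% in size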
Method in brief: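 Cytotoxicity counter screen: CellTiter-Fluor signal (30 min, 37 C) in 4000 HepG2 cells/well carrying the DRE-luciferase reporter, following 24 h compound exposure at 37 C.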

[4] = molecular target: Peroxisome proliferator-activated receptor gamma (Homo sapiens) (UniProt P37231); assay: qHTS assay to identify small molecule agonists of the peroxisome proliferator-activated receptor gamma (PPARg) signaling pathway (AID 743094; active = well fitted activation curve with a large enough effect in the signal ratio in the repeat runs, not every such curve was filed as active; the % refers to the signal ratio)
Peroxisome proliferator-activated receptor gamma (Homo sapiens), sequence (P37231 whole entry, looked up): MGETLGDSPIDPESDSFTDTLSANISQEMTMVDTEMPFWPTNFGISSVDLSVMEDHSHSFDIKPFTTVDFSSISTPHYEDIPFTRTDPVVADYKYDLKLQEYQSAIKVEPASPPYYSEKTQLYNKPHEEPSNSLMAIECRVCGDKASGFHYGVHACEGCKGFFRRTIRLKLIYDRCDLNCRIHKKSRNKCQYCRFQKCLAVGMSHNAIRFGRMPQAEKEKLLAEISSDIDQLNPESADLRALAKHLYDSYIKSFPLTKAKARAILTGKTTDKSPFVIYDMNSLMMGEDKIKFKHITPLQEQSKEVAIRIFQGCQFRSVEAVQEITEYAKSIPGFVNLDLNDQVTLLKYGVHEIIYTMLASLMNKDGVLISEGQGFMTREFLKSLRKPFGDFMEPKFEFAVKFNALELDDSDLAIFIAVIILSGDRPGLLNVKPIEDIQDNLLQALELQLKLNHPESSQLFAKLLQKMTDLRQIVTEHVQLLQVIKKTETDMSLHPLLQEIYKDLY
Method in brief: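 Fluorescence-based beta-lactamase readout in HEK293H PPARg UAS-bla cells after 17 h compound exposure (37C) and 1 h B/G FRET substrate incubation at room temperature.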

[5] = molecular target: Peroxisome proliferator-activated receptor gamma (Homo sapiens) (UniProt P37231); assay: qHTS assay to identify small molecule antagonists of the peroxisome proliferator-activated receptor gamma (PPARg) signaling pathway (AID 743191; calls by dose curve; also: series mostly up to about 63 µM; nearly all actives have a fitted effect of over 30% in size)
Method in brief: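 Beta-lactamase reporter under UAS control in HEK293H PPARg-bla cells; compound treatment 17 h at 37C. Read-out: fluorescence intensity after 1 h room-temperature incubation with LiveBLAzer B/G FRET substrate.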

[6] = qHTS assay for small molecule agonists of the antioxidant response element (ARE) signaling pathway (AID 743202; active = well fitted activation curve with a large enough effect in the signal ratio in the repeat runs, not every such curve was filed as active; the % refers to the signal ratio)
Method in brief: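 Beta-lactamase reporter activity, read as fluorescence intensity, reflects ARE/Nrf2 pathway induction in HepG2 cells after 16 h compound exposure at 37 C; substrate loading was 2 h at room temperature.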

[7] = qHTS assay for small molecule agonists of the antioxidant response element (ARE) signaling pathway - cell viability counter screen (AID 743203; calls by dose curve; also: nearly all actives have a fitted effect of over 55% in size)
Method in brief: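 Parallel cytotoxicity read-out for the ARE-bla screen: HepG2 reporter cells, 16 hrs with compounds, then CellTiter-Glo luminescence.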

[8] = qHTS assay for small molecule activators of the heat shock response signaling pathway - cell viability counter screen (AID 743209); also: nearly all actives have a fitted effect of over 50% in size
Method in brief: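 To flag cytotoxic compounds, HSE-bla HeLa cells plated at 1500 cells/well were dosed for 5 h at 37 C, followed by the reporter FRET read and then CellTiter-Glo, with luminescence recorded 30 min after reagent addition.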

[9] = qHTS assay for small molecule activators of the heat shock response signaling pathway (AID 743210; active = well fitted activation curve with a large enough effect in the signal ratio in the repeat runs, with a control signal flat, not every such curve was filed as active; the % refers to the signal ratio;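 also: HeLa cells with beta-lactamase reporter driven by heat shock elements; series mostly up to about 63 µM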)
Method in brief: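 Fluorescence from a cleaved B/G FRET substrate (2.5 h, room temp) reports HSE-driven beta-lactamase in HeLa cells treated 5 h at 37 C with DMSO-dissolved compounds.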

[10] = qHTS assay to identify small molecule antagonists of the peroxisome proliferator-activated receptor gamma (PPARg) signaling pathway - cell viability counter screen (AID 743194); also: nearly all actives have a fitted effect of over 55% in size
Method in brief: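 Viability was measured as CellTiter-Glo luminescence in GeneBLAzer PPARg UAS-bla HEK293H cells. These cells had been exposed 17 h at 37 C to compounds together with rosiglitazone at 50 nM final, with the beta-lactamase readout taken in the same wells.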

Measured: Potency

CC(O)C(CO)C(C)O (configuration not stated)
not listed: [10]
inactive: all other assays above

C=CC(=O)OCC[N+](C)(C)C
not listed: [6]
inactive: all other assays above

CC(C)c1cc(C(C)C)cc(C(C)C)c1
not listed: [5]
inactive: all other assays above

CC[N+](C)(CC)CC
not listed: [5]
inactive: all other assays above

CCCCS
not listed: [5]
inactive: all other assays above

CC(C)(C)OC=O
not listed: [5]
inactive: all other assays above

CCCCNCC
not listed: [5] | [9]
inactive: all other assays above

CCCCOCCCC
not listed: [5]
inactive: all other assays above

C=CCN(CC=C)CC=C
not listed: [5] | [6]
inactive: all other assays above

CCCCCCC(=O)c1ccccc1
not listed: [5] | [7]
inactive: all other assays above

CCC(C)c1nccnc1OC (configuration not stated)
not listed: [5]
inactive: all other assays above

Cc1cccc(N)n1
not listed: [5] | [7]
inactive: all other assays above

CC(C)(C)C(=O)NCCCC(=O)O
not listed: [5] | [7]
inactive: all other assays above
